Results on 105 molecules are retold here after ChEMBL document CHEMBL3988442, “University of Dundee, Small-Polar-MMV Screening Library” (2021).

SMILES strings stand for the structures. Out of some 48,000 compounds screened, about 13,000 (27%) showed an effect of 50% or more. Some of the results follow.

In this assay the test system is Wolbachia pipientis. Put plainly: Anti-Wolbachia Cell-Based Screen. Set-up: scale not given: in the data most compounds retested in dose-response had high values. To be noted: 5 µM. Format: functional.
Regarding `CC(C)COC(C)C(=O)NCc1ccc(-n2cncn2)nc1` (stereo not given), the “Percent Effect” value is on record as -8.308%. For `Cc1ccnc(OC[C@]23COC[C@H]2CN(C(=O)c2cnccn2)C3)n1`, the “Percent Effect” value is 95.8%.

With `Cc1nccn1C1CCCN(C(=O)c2ccc3c(c2)OCCCO3)C1` (stereo not given), the “Percent Effect” value is on record as 112.3%. On to `Cc1ccc(CN2CCC3(CC2)CC(CC(=O)NC(C)C)CO3)s1.O=C(O)C(F)(F)F` (stereo not given), for which the “Percent Effect” value was determined as 100.2%. Then `Cc1nnc([C@@H]2CC[C@@H]3[C@@H](CCN3CC3CCOCC3)O2)o1`, with 8.23%; and `CN(C)CCN1CC[C@H]2[C@@H]1CCN2Cc1ccc2c(c1)OCO2`, with -11.21%; and `O=C(NCC1CC2(CO1)CN(Cc1cccs1)C2)C1CCC1.O=C(O)C(F)(F)F` (stereo not given), with 112.2%. Consider `COc1ccc(N(CCC(N)=O)C(=O)CSc2ccc(F)c(F)c2)cc1`, for which the “Percent Effect” value is 6.569%. Consider `O=C(NCc1cc2n(n1)CCCNC2)c1cn2cc(Cl)ccc2n1`, for which the “Percent Effect” value stood at -5.425%. Turning to `O=C1NCC(c2ccc(Cl)cc2)Cc2[nH]c(CCN3CCOCC3)nc21` (stereo not given), the “Percent Effect” value was 104.7%. Under `CC(OCC1CC1)C(=O)N1CCCN(c2cccnn2)CC1` (stereo not given) stands -4.711%; under `CC(=O)N1CCC2(CCN(CC3CCOC3)C2)CC1` (stereo not given), 104%; under `CC(COc1ccccc1)NCc1nncn1C1CCCCC1` (stereo not given), -38.9%. Regarding `Cn1cccc1C(=O)N[C@@H]1CN(Cc2ccsc2)[C@@H]2COC[C@@H]21.O=C(O)C(F)(F)F`, the “Percent Effect” value turned out to be -6.344%. Take `CC(C)c1ccc(O)c(C(=O)NCc2nncn2C)c1`: the “Percent Effect” value is -11.21%.

On to `Cc1cc(C)n(Cc2cc(C(=O)N[C@H]3CCCCNC3=O)n[nH]2)n1`, for which the “Percent Effect” value is reported as 1.384%. Take `Cc1c[nH]c(CN(C)C(=O)c2cccc(CCC(C)(C)O)c2)n1`: the “Percent Effect” value is -0.9219%.

Take `NC(=O)CS(=O)(=O)Cc1ccc(F)cc1`: the “Percent Effect” value is 3.461%. With `CC(NC(=O)c1ccoc1)c1ccc2c(c1)CCC(=O)N2` (stereo not given), the “Percent Effect” value is reported as 97.13%.

With `CN(C)CCCn1ccnc1C1CCCN(c2cc(N)ncn2)C1` (stereo not given), the “Percent Effect” value is reported as -5.782%. Then `CCn1cc2c(n1)CN(Cc1cnn(C)c1)CC2COCC1CC1.O=C(O)C(F)(F)F` (stereo not given), with 12.58%; and `C[C@@H]1CN(C(=O)c2cc(COc3ccc4c(c3)OCO4)[nH]n2)C[C@H](C)O1`, with -15.32%.

Regarding `O=C(NC1CCS(=O)(=O)C1)c1ccc(-c2ccc(F)cc2)s1` (stereo not given), the “Percent Effect” value was determined as 1.727%. Regarding `CC[C@@]1(O)CCN(C(=O)c2ccoc2)C[C@H]1O`, the “Percent Effect” value is -13.59%.

As to `COCCNC(=O)c1ccoc1CN1c2ccccc2CC1C` (stereo not given), the “Percent Effect” value is given as -13.79%. `COc1ccc(/C=C/CN2CCC3(CC2)CN(C)C(=O)O3)cc1`: the “Percent Effect” value worked out at -13.05%.

With `O=C(NCc1cc2n(n1)CCCNC2)C1(c2ccc(Cl)cc2)CCC1`, the “Percent Effect” value was 14.56%. Then `Cc1c[nH]c(CN2CCCCC2CCN(C)C)c(C)c1=O` (stereo not given), with -7.535%. With `Cc1ccc(C)c2c(O)cc(CNCc3ccc(S(N)(=O)=O)cc3)nc12`, the “Percent Effect” value is -3.225%. As for `Cc1cc(C2CCCN(C(=O)c3cnccn3)C2)ccn1` (stereo not given), the “Percent Effect” value is given as -6.489%. For the molecule `Cc1ccccc1N1CCCN(CC2(O)CCCNC2)CC1` (stereo not given), the “Percent Effect” value is on record as -10.43%. Under `O=C(C[S+]([O-])Cc1ccccc1F)N1CCc2sccc2C1` (stereo not given) stands 15.13%; under `COc1ccc(CNC(=O)N2CCc3sccc3C2)cc1O`, 11.16%; under `Cc1ccn(-c2ccc(C(=O)N3CCCC(C(N)=O)C3)cc2)n1` (stereo not given), -6.024%. Regarding `O=C(C1CCCN(Cc2ccccc2)C1)N1CCc2sccc2C1` (stereo not given), the “Percent Effect” value is reported as 14.78%. Regarding `Cn1ccc2c(C(=O)NCC3(C(N)=O)CCOCC3)cccc21`, the “Percent Effect” value is recorded as -19.6%.

Consider `Cc1ccc(-c2cc(N)c(=O)n(CC(=O)NCC3CCCCC3)n2)s1`, for which the “Percent Effect” value is recorded as -12.04%. Regarding `Cc1ccccc1OCC(=O)N1CC[C@]2(C[C@@H](OCC3CC3)CO2)C1`, the “Percent Effect” value was 14.13%.

On to `CCCc1nnc(N2CCN(c3ccccc3Cl)CC2)o1`, for which the “Percent Effect” value is reported as 94.38%.

As to `Cc1cc(S(=O)(=O)N2CCCc3cc(F)cc(F)c32)sc1C(=O)O`, the “Percent Effect” value is 6.843%. Consider `COc1cc(CC(O)CO)c(OC)c2c1OCO2` (stereo not given), for which the “Percent Effect” value is 13.41%. Turning to `Cc1nnc(C(C)Nc2cccc(COCCc3ccccc3)c2)o1` (stereo not given), the “Percent Effect” value was -2.129%. In the case of `COCCCN1CCN(c2ncnc3nc(C)cc(C)c23)CC1`, the “Percent Effect” value came to -12.49%.

As for `CC1(C)CCC(CC(=O)O)c2ccccc21` (stereo not given), the “Percent Effect” value is 8.259%.

Take `O=C(NC1CC1)c1cc(NC(=O)N2CCCC2)ccc1Cl`: the “Percent Effect” value is on record as -51.77%. As for `O=C(CCc1ccsc1)N1CCC(N2CCNC2=O)CC1`, the “Percent Effect” value is listed as 88.84%. Then `COc1ncc(NCc2csc(-c3ccco3)n2)cc1C(N)=O`, with -5.121%; and `CC(C)(C)n1ncc2c(=O)n(CC(=O)NCCc3ccccc3)cnc21`, with 21.71%.

In the case of `CCC1CN(Cc2nc(C(C)C)no2)CCC(=O)N1Cc1ccccc1` (stereo not given), the “Percent Effect” value is 11.67%. Regarding `O=C(c1ccc(Oc2cccnc2)cc1)N1CCN(CCO)CC1`, the “Percent Effect” value turned out to be 6.053%. Consider `CN(Cc1nc(C2CC2)no1)C1CCCN(c2cccnn2)C1` (stereo not given), for which the “Percent Effect” value is -5.639%.

`CCOc1ccc(C2CC(=O)Nc3c2c(=O)nc2sccn32)cc1` (stereo not given): the “Percent Effect” value was determined as 17.16%. Then `Cc1nc(C)n(CC2CCCN2Cc2cc(C)on2)n1` (stereo not given), with -8.278%; and `Cc1noc(C)c1CN1CCC[C@]2(C[C@@H](Oc3ccccn3)CO2)C1.O=C(O)C(F)(F)F.O=C(O)C(F)(F)F`, with -19.05%; and `COCc1ncc(CN2C[C@@H](C(=O)O)[C@H](C(C)C)C2)cn1`, with 0.5192%. Take `Cc1ccc(OCCNC(=O)C(C)n2cncn2)cc1` (stereo not given): the “Percent Effect” value was -5.656%. Then `CN(CC1CCN(CCO)CC1)CC(O)c1ccc(F)c(F)c1` (stereo not given), with 6.752%; and `O=C1CCC(c2nc(C3CCNCC3)no2)N1` (stereo not given), with 104.8%; and `Cc1cc(CNCC2Cn3nnc(C)c3CO2)oc1C.O=C(O)C(F)(F)F` (stereo not given), with -14.18%.

In the case of `Cc1cccc(OCC(O)CN2CCC(Cn3cccn3)CC2)c1` (stereo not given), the “Percent Effect” value worked out at 104.3%. In the case of `O=c1cc(Cn2cncn2)nc2n1CCCN(CC1CCOCC1)C2`, the “Percent Effect” value is reported as -15.84%. In the case of `CS(=O)(=O)NCC(=O)NC(Cc1ccccc1)C1CCCC1` (stereo not given), the “Percent Effect” value is reported as -11.78%. Then `C[C@@H]1CC[C@@H](C)N1C(=O)c1cc(COc2ccccc2)[nH]n1`, with 96.55%; and `c1ccc2c(c1)CC(n1ccnc1-c1cc3n(n1)CCNC3)CO2` (stereo not given), with 0.8243%. On to `CCN(C(=O)NCCc1ccc(C)cc1C)C(C)CS(C)(=O)=O` (stereo not given), for which the “Percent Effect” value is given as -11.16%. Turning to `CC(C)NC(=O)[C@H]1C[C@@H]2CN(C(=O)NC(C)C)C[C@H]1O2`, the “Percent Effect” value amounted to -20.07%.

Take `Cc1ccc2[nH]c(CO[C@H]3CN(C(=O)C4CC4)C[C@H]3F)nc2c1`: the “Percent Effect” value is listed as -10.96%. Then `Cc1nccc(NCc2cncc3c2CCN(S(C)(=O)=O)C3)n1.Cl`, with 65.34%; and `Cc1nnc(NC(=O)NCc2ccoc2)s1`, with 74.81%; and `CN(C)C(=O)Cc1ccccc1NCc1cccc2cccnc12`, with -12.16%. As to `CCN1CC(O)CN(C(=O)c2ccc(SC)cc2)CC1=O` (stereo not given), the “Percent Effect” value is reported as 105.2%. Take `CCOCC(O)c1nc2c([nH]1)CC(C)(C)CNC2=O` (stereo not given): the “Percent Effect” value is on record as 90.67%. Then `Cn1cc(CN2CCOC(c3nccnc3-c3cccc(F)c3)C2)cn1` (stereo not given), with 187.6%; and `Cc1cc(CNC2CCCN(c3cccnn3)C2)no1` (stereo not given), with 3.501%. Take `COCC(=O)N1CCc2nc(C)nc(NC(C)C)c2CC1`: the “Percent Effect” value is on record as 69.97%.

For the molecule `CCS(=O)(=O)N1CCCC2(COCCN(c3nnc(C)o3)C2)C1.O=C(O)C(F)(F)F` (stereo not given), the “Percent Effect” value was -4.041%. With `CCCS(=O)(=O)N1Cc2nccn2CC(Cn2cccn2)C1` (stereo not given), the “Percent Effect” value is -3.213%. `O=C(NCCCO)c1cnc(-c2ccccc2)nc1O`: the “Percent Effect” value was found to be -7.002%. `CC(CO)NC(=O)c1ccc2[nH]/c(=N\S(C)(=O)=O)sc2c1` (stereo not given): the “Percent Effect” value stood at 96.98%.

In the case of `CCC(CC)C(CNC(=O)Nc1ccc(C)cc1)N1CCOCC1` (stereo not given), the “Percent Effect” value is reported as 4.516%. Then `NC(=O)c1cnc(NC2CCC(c3ccccc3)CC2)c(Cl)c1` (stereo not given), with -13.17%; and `Cc1ccc(O[C@@H]2C[C@H]3CN(Cc4nccn4C)CCN3C2)cc1.O=C(O)C(F)(F)F.O=C(O)C(F)(F)F`, with -3.373%; and `Cc1ccc2oc(=O)n(CCC(=O)N3CCCC4(CNC(=O)O4)C3)c2c1` (stereo not given), with -2.854%. Take `CC(C)N1CCC2(CCCN(c3nccc(C(F)(F)F)n3)C2)CC1.O=C(O)C(F)(F)F`: the “Percent Effect” value is listed as -13.26%. `Cc1ccccc1CN(Cc1ccccn1)C(=O)CNS(C)(=O)=O`: the “Percent Effect” value is recorded as -13.04%.

Take `Cc1cc(Cn2cc(C#N)c(=O)c3ccccc32)on1`: the “Percent Effect” value is listed as -11.07%.

Regarding `N#Cc1ccnc(N2CCN(C3CCOC3=O)CC2)c1` (stereo not given), the “Percent Effect” value is recorded as -3.021%.

For the molecule `CCc1nc(-c2cncnc2C2CCCNC2)no1.Cl` (stereo not given), the “Percent Effect” value amounted to 115.3%. Regarding `Cc1ncc(CN(C)C(=O)c2ccc(N3CCOCC3)c(F)c2)s1`, the “Percent Effect” value was found to be 3.379%. Under `Cc1cnn(CCCNC(=O)NCCS(=O)(=O)Nc2ccccc2)c1` stands 96.15%; under `O=C(NCc1ccco1)[C@H]1CC[C@@H]2[C@@H](CCN2Cc2nccs2)O1.O=C(O)C(F)(F)F`, 5.491%; under `c1cnc(N2CCC(c3n[nH]c4ncccc34)C2)nc1` (stereo not given), 117.8%.

`CN(C)C(=O)N1Cc2ncn(C)c2C(COCC2CCOCC2)C1.O=C(O)C(F)(F)F` (stereo not given): the “Percent Effect” value is -8.2%. Take `O=C(Cc1ccccc1O)Nc1ccc(N2CCCC2)nc1`: the “Percent Effect” value is recorded as 0.2058%. Turning to `Cc1cc(C)c(C(=O)N(CCO)Cc2ccccc2F)c(=O)[nH]1`, the “Percent Effect” value is -8.709%.

Take `Cc1cc(NC(=O)Cn2cnc(-c3cccs3)cc2=O)no1`: the “Percent Effect” value is 10.41%. Turning to `CCOCC(=O)NCCc1nc(C2CC2)cc(C(F)(F)F)n1`, the “Percent Effect” value stood at 130.2%.

Take `Cc1ccccc1SCC(=O)N[C@H]1CC[C@H](n2cnnc2)CC1`: the “Percent Effect” value is -8.466%. Regarding `Cc1ccc(S(=O)(=O)NC2CNC(=O)C2)cc1C` (stereo not given), the “Percent Effect” value is listed as -5.685%. With `CCc1noc(C2CCN(C(=O)CCn3nc(C)cc3C)CC2)n1`, the “Percent Effect” value is given as 2.839%. As to `COc1cc2cc3c(nc2cc1OC)OCCN(Cc1ccco1)C3`, the “Percent Effect” value is reported as 100%.

On to `COc1ccc2[nH]cc(CCNC(=O)C3CCCN(C(C)=O)C3)c2c1` (stereo not given), for which the “Percent Effect” value was 94.67%. In the case of `Cc1nn(C)cc1-c1cc(-c2cn(C)nc2C)n(CC(=O)NC2CC2)n1`, the “Percent Effect” value is reported as 89.98%. With `Cc1noc(C)c1CS(=O)(=O)CC(=O)NCCc1ccccc1`, the “Percent Effect” value is -9.569%. Under `O=C(Nc1ccccc1)N1CCn2nnc(COc3cccnc3)c2C1.O=C(O)C(F)(F)F` stands -20.87%.
